The source of these data is ChEMBL document CHEMBL3988442, “University of Dundee, Small-Polar-MMV Screening Library” (2021).

For some of these results: Results with a measured potency or affinity are listed apart.

Holding throughout (design): scale not given: direction of the effect not stated beside the values
The target of test [1] is Protein translocase subunit SecA (Escherichia coli (strain K12)) (UniProt P10408). As to the kind of experiment: Assay to Identify E. coli SecA ATPase Inhibitors. The settings on record: 30 µM. Type of test: functional.
Sequence of Protein translocase subunit SecA (Escherichia coli (strain K12)) (P10408 whole entry): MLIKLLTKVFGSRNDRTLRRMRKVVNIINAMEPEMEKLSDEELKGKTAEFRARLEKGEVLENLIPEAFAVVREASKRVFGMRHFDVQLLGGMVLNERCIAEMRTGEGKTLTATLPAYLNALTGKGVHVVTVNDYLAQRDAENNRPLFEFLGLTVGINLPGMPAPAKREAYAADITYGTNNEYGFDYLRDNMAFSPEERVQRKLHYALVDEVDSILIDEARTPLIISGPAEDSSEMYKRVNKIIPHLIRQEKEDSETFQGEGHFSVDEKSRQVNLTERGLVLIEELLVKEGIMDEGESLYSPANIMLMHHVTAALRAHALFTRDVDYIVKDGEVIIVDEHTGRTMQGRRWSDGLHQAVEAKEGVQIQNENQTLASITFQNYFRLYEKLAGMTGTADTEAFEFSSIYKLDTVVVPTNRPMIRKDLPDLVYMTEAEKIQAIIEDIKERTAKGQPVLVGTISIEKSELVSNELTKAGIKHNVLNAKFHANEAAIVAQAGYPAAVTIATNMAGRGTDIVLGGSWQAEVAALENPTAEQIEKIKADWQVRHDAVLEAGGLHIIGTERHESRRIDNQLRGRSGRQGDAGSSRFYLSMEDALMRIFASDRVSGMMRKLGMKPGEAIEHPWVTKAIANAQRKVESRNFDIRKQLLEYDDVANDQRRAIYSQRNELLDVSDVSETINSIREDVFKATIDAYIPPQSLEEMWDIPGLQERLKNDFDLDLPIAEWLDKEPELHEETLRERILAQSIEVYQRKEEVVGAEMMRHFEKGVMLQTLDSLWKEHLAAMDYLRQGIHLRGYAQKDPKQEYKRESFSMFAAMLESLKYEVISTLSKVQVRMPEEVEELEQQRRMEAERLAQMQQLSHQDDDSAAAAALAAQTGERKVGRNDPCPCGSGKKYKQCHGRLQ
Test [2] has as its target T1, Ubiquitin-activating enzyme e1, putative (Leishmania donovani (strain BPK282A1)) (UniProt E9BSI1).
T1 sequence (whole entry): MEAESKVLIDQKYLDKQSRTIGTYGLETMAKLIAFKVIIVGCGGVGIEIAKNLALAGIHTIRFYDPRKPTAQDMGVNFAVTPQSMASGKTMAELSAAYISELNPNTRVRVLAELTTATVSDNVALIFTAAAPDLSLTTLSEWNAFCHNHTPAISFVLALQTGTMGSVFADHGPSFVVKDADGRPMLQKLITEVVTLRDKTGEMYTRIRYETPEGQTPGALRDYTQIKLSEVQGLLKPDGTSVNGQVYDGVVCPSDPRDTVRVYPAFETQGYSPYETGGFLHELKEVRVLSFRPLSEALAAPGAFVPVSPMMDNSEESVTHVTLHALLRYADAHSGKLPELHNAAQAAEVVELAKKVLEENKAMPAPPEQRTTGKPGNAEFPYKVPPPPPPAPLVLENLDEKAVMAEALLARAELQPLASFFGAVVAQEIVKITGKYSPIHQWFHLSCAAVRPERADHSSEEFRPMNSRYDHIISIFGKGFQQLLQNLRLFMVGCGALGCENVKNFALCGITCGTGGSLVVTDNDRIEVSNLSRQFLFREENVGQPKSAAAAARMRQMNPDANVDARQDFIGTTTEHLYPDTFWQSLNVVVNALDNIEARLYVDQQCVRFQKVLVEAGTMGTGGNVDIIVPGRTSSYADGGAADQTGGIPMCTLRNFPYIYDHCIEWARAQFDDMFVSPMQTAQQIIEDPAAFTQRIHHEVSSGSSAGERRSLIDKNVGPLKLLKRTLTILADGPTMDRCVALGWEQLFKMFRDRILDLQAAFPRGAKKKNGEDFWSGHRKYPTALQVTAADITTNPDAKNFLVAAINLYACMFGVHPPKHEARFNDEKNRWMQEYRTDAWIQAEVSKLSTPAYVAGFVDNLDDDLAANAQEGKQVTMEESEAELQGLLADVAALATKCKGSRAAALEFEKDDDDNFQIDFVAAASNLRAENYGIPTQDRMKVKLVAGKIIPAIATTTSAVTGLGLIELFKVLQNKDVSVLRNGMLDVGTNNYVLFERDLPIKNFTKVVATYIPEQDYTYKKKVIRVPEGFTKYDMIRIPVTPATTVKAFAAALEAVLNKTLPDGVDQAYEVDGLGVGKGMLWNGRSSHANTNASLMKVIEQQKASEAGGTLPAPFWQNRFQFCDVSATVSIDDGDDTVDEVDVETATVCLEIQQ
In words: Leishmania donovani Ubiquitin Activating Enzyme (LdE1). Type of test: functional. The settings on record: 30 µM.

The target in test [3] is AMP-activated protein kinase, AMPK (Homo sapiens) (UniProt P54646+O43741+P54619+Q9UGJ0+Q9Y478+Q13131+Q9UGI9). As to the kind of experiment: AMP-dependent Kinase enzyme assay. An in vitro enzyme assay that detects ADP turnover that is directly proportional to AMPK activity. This uses naive AMPK that is activated during the assay with MK-8722. Type of test: functional. The settings on record: 30 µM.

For test [4], the target named is Sialic acid-binding Ig-like lectin 9 (Homo sapiens) (UniProt Q9Y336). As to the kind of experiment: Hs-Siglec9 ALPHAscreen SOP 20170721. To be noted: 10 µM.
Sequence of Sialic acid-binding Ig-like lectin 9 (Homo sapiens) (Q9Y336 whole entry): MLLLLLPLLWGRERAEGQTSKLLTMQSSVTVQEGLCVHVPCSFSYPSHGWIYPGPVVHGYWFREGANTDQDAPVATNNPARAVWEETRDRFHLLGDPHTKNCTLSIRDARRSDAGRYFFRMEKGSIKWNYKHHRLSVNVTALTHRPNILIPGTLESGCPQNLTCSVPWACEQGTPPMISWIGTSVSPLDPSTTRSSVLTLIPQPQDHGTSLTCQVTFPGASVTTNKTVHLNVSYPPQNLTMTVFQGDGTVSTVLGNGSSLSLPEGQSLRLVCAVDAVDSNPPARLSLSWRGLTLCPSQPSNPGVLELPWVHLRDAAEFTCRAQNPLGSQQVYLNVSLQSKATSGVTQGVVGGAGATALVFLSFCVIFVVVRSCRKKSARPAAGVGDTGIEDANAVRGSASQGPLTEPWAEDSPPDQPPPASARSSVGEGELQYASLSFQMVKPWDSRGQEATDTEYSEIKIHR
For a further test, the system named is Trypanosoma cruzi. As to the kind of experiment: Trypanosoma cruzi phosphomannomutase and mannose-1-phosphate guanylyltransferase assay. Type of test: functional. To be noted: 10 µM.
In test [5] the target is T2, Arginase-2, mitochondrial (Homo sapiens) (UniProt P78540).
T2 sequence (whole entry): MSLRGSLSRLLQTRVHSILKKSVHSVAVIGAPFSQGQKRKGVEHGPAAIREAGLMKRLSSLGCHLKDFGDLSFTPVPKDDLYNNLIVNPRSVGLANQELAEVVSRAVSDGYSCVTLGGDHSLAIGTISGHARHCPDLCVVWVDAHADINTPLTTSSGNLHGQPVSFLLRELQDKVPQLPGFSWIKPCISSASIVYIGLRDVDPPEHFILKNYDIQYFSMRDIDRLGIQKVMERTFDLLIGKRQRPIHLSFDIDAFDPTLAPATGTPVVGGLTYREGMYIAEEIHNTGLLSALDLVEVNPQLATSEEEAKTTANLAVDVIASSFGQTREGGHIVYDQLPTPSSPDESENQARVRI
In words: in vitro enzyme assay to detect the production of urea directly proportional to the activity of Arginase II. Note: in the data most compounds retested in dose-response had high values. Type of test: functional. The settings on record: 33.3 µM.

Test [6] has as its target T3, Proteasome subunit beta (Trypanosoma cruzi) (UniProt O96673).
T3 sequence (whole entry): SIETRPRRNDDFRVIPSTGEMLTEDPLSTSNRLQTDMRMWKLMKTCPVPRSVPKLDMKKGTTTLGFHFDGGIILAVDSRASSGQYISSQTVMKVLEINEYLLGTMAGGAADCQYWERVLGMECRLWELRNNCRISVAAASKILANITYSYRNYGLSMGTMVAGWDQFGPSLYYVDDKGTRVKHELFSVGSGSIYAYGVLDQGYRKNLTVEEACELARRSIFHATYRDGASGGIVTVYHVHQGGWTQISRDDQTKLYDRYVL
In words: Trypanosoma cruzi proteasome chymotrypsin-like activity (TcProtChymo) assay. Note: in the data most compounds retested in dose-response had high values. Type of test: functional. The settings on record: 9.37 µM.

The next test is filed under the species Homo sapiens. In words: To identify inhibition of the IFN signalling (Jak-Stat) pathway via expression of an eGFP reporter gene under the control of an IFN-stimulated response element (ISRE) containing MxA promoter. Type of test: functional. The settings on record: 30 µM. (In general: Reporter assays use an easily measured gene product as a stand-in for the process of interest.)

Test [7] addresses T4, Tyrosyl-tRNA synthetase, putative (Trypanosoma cruzi (strain CL Brener)) (UniProt Q4DSP6).
T4 sequence (whole entry): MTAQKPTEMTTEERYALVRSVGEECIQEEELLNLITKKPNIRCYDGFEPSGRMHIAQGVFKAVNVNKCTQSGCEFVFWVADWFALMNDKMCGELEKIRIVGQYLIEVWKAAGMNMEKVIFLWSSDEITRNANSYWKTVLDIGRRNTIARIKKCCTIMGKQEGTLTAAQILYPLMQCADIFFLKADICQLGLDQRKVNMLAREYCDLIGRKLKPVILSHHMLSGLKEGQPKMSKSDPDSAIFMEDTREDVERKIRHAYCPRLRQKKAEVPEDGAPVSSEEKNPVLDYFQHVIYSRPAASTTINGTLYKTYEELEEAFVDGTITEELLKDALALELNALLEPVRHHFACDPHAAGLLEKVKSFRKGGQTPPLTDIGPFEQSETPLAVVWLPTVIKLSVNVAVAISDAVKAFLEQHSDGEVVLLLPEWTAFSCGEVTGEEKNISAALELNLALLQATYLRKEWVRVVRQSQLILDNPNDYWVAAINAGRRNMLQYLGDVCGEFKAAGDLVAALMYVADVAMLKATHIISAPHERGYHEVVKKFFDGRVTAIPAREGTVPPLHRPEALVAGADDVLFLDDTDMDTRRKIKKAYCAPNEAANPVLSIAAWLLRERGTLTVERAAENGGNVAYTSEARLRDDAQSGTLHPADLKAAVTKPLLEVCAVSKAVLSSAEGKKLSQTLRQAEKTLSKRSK
As to the kind of experiment: Trypanosoma cruzi tyrosyl tRNA synthetase (TcYRS) _High Tyrosine SOP. Note: in the data most compounds retested in dose-response had high values. To be noted: 30 µM. Type of test: functional.

Test [8] deals with T4, Tyrosyl-tRNA synthetase, putative (Trypanosoma cruzi (strain CL Brener)). In words: Trypanosoma cruzi tyrosyl tRNA synthetase (TcYRS) SOP. Type of test: functional. To be noted: 30 µM.
Test [9] deals with Chromo domain-containing protein 1 (Saccharomyces cerevisiae (strain ATCC 204508 / S288c) (Baker's yeast)) (UniProt P32657). As to the kind of experiment: ScCHD-1 Enzyme Inhibition Assay. Note: in the data most compounds retested in dose-response had high values. Type of test: functional. To be noted: 30 µM.
Sequence of Chromo domain-containing protein 1 (Saccharomyces cerevisiae (strain ATCC 204508 / S288c) (Baker's yeast)) (P32657 whole entry, the tested form may be a part): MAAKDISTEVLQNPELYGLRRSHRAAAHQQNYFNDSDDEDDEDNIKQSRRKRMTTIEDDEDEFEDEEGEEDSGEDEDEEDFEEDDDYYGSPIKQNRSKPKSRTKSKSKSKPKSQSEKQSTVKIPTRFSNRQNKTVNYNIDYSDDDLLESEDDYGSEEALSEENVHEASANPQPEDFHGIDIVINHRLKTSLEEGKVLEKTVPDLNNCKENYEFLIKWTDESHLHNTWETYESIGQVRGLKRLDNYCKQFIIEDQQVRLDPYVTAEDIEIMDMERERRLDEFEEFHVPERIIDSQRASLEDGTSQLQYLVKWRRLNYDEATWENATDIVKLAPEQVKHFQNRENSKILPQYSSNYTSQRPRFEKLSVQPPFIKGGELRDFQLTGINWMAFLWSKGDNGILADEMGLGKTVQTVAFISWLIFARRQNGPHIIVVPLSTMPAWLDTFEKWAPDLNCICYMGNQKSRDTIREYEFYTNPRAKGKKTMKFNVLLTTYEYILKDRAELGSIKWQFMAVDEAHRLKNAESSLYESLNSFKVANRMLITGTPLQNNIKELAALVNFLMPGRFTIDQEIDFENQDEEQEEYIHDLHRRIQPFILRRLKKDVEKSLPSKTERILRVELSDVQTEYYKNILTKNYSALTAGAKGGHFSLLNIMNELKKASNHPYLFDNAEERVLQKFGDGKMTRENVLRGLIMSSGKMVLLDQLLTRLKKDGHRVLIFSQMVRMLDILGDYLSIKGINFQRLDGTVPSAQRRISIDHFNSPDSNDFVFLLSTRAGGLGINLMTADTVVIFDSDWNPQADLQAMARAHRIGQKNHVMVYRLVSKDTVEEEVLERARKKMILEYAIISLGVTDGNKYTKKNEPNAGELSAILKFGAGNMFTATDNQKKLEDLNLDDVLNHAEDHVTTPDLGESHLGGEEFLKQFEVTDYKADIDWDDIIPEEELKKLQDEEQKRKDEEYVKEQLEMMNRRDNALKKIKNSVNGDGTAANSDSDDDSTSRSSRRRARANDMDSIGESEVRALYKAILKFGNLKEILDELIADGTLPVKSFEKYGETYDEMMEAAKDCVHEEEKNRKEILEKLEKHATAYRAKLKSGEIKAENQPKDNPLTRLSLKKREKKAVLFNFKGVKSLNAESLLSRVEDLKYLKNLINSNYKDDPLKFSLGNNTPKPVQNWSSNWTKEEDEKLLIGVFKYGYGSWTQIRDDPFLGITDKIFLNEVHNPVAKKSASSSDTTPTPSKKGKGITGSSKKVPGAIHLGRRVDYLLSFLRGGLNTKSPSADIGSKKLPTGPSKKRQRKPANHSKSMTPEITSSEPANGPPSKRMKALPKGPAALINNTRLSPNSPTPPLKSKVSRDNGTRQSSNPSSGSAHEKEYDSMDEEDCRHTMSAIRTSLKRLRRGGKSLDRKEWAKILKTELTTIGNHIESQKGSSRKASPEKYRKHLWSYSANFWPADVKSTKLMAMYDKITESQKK

On to `COc1ccc(C2OC(COc3ccccc3Br)=NN2C(C)=O)cc1` (stereo not drawn), for which the Percent Effect is -1.41% in test [1]; 13% in test [2]; -0.88% in [3]; -8.22% in test [4]; -5.23% in the test with Trypanosoma cruzi; 3.23% in [5]. Also, the Percent Effect in test [6] was 9.22%; in the test filed under Homo sapiens, 4.18%; in test [7] it was 0%; in test [8], 1.28%; in test [9], -8.68%.

As for `CSc1ccc(NC(=O)Nc2ccc3c(c2)N(S(C)(=O)=O)CC3)cc1`, the Percent Effect in [1] is -1.27%; in [2], -23.4%; in test [3], -4.52%; in test [4], 3.62%; in the test with Trypanosoma cruzi, 3.06%; in test [5], -93.5%. Moreover, the Percent Effect in [6] is 27.9%; in the test filed under Homo sapiens, 30.8%; in test [7] it was -6.35%; in [8], -14.1%; in test [9] it was -6.55%.

Consider `CC1CN(CC(=O)NC(=O)NCc2ccccc2)CCO1` (stereo not drawn), for which the Percent Effect is -0.548% in test [1]; 15.8% in test [2]; 0.54% in [3]; -9.53% in [4]; 3.21% in the test with Trypanosoma cruzi; -1.18% in [5]. Further, the Percent Effect is 19.5% in test [6]; 11.4% in the test listed under Homo sapiens; 2.13% in test [7]; 7.79% in test [8]; -8.02% in test [9].

As for `Cc1nn(C)c(C)c1C1CCCN1Cc1noc(C2CC2)n1` (stereo not drawn), the Percent Effect in test [1] is 2%; in [2] it was 15.8%; in [3], -5.38%; in test [4], -11.5%; with Trypanosoma cruzi, -8.87%; in [5] it was 3.96%. The Percent Effect in test [6] was 15.5%; in the test filed under Homo sapiens it was 8.86%; in [7], 8.37%; in [8], 6.17%; in test [9] it was -6.57%.

Regarding `Cn1cc(C2CCCN2CCCc2nc(-c3cccs3)no2)cn1` (stereo not drawn), the Percent Effect in test [1] was -0.777%; in [2], -32.4%; in test [3] it was -4.52%; in test [4], -1.6%; in the test on Trypanosoma cruzi, -3.87%; in test [5], -6.41%. The Percent Effect is 7.03% in test [6]; 18.4% in the test filed under Homo sapiens; 4.43% in test [7]; -6.17% in test [8]; 0.396% in [9].

Regarding `O=C(Cc1cccc(F)c1)N1CCCCC1c1ccn2ccnc2n1` (stereo not drawn), the Percent Effect was -5.83% in [1]; -4.05% in [2]; 14.6% in test [3]; 3.14% in test [4]; -3.16% in the test on Trypanosoma cruzi; -4.41% in [5]. The Percent Effect is 5.3% in test [6]; 10.2% in the test filed under Homo sapiens; -4.3% in test [7]; -9.09% in test [8]; -10.5% in test [9].

Consider `COCCCC(=O)NS(=O)(=O)c1ccc2c(c1)OCCCO2`, for which the Percent Effect is -3.41% in test [1]; 5.26% in test [2]; -3.3% in test [3]; 9.85% in [4]; -7.94% in the test with Trypanosoma cruzi; 5.75% in test [5]. In addition, the Percent Effect in test [6] was -0.0846%; in the test listed under Homo sapiens, 0.992%; in test [7] it was 0.493%; in [8] it was -1.24%; in [9], 4.1%.

As to `CCOc1ccc(NC(=O)NCc2csc(NC)n2)cc1C`, the Percent Effect in test [1] is -1.88%; in test [2], 10.8%; in test [3], -11.1%; in test [4], 14.3%; in the test with Trypanosoma cruzi, 1.95%; in test [5], 0.924%. Also, the Percent Effect in test [6] was -1.26%; in the test listed under Homo sapiens it was 19.8%; in test [7] it was 12.9%; in test [8], 23.2%; in [9] it was -3.54%.
